This note sets out measurements from the supplement of paper PMC10105736.

Holding throughout (assay): MAPPIT interaction score (arbitrary units); higher = stronger binary interaction signal, active = hit call of the paper
Assay [1] has as its target CG4853. To be noted: MAPPIT configuration: N-N; pair source set: Curagen_low_conf.
Assay [2] addresses CG5062. To be noted: MAPPIT configuration: N-N; pair source set: Curagen_low_conf.
Assay [3] has as its target slmo. To be noted: MAPPIT configuration: N-N; pair source set: Curagen_high_conf.
Assay [4] has as its target CG5174. To be noted: MAPPIT configuration: N-N; pair source set: Curagen_high_conf.
The target of assay [5] is CG5662. To be noted: MAPPIT configuration: N-N; pair source set: screen_2.
Assay [6] has as its target CG4707. Particulars: MAPPIT configuration: N-N; pair source set: Curagen_high_conf.
Assay [7] has as its target CG4884. Particulars: MAPPIT configuration: N-N; pair source set: Finley_Y2H.
In assay [8] the target is CG46280. Particulars: MAPPIT configuration: N-C; pair source set: screen_4.
The target of assay [9] is CG4789. To be noted: MAPPIT configuration: N-N; pair source set: Lit-BS-16.
Assay [10] deals with PVRAP. Particulars: MAPPIT configuration: N-N; pair source set: Lit-BS-16.
The target of assay [11] is CG4860. Particulars: MAPPIT configuration: N-N; pair source set: Curagen_high_conf.
The target in assay [12] is CG5708. Particulars: MAPPIT configuration: N-C; pair source set: screen_4.
In assay [13] the target is Polr3F. Particulars: MAPPIT configuration: N-C; pair source set: screen_3.
The target in assay [14] is hale. Particulars: MAPPIT configuration: N-N; pair source set: screen_1.
Assay [15] concerns the target pasi2. To be noted: MAPPIT configuration: N-N; pair source set: Lit-BS-16.

Values without a mark were called inactive.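 Rule for the calls: active = MAPPIT score above the 99th percentile of random reference set scores in the same batch; inactive = at or below it.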
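Note: HEK293T cells with Epo stimulation, STAT-responsive firefly luciferase reporter, fold induction versus unstimulated cells divided by the larger fold induction of two negative controls lacking either bait or prey.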

B1: Rtca (protein)
chain: MDAEKMLEIDGSYLEGGGQALRNALSLSCILGKPVRVVKIRASRPSPGLSHQHLHGLNLLRDITNADVVGNYLLSSTVEFTPRTILDNTYRVETHTAASITLIYQMALPVLLFAGRPSRLIVSGGTNVDFAPPVEYMQEVLLPNLKHFGVSFDLKVQRYGFYPRGQGRCQLDVQPVTKLNSGKLVAFGRIKSVSGVAYCAGRLPVNIAIDMQQTAQREIHRLWPSQQCSIEPIKHSRQKAFHNGAGILMTVNTTSDVVLGASALGKKRIDGHVLGSEASCQLGDYMRKQVCVDDYMQDQLIIYMALAVGRSTMRTGKLTNHTRTAINVAEQMTGVKFDVAMEPGGQMLVSCKGLGHVNKLI
Turning to B1, the MAPPIT interaction score in assay [1] was 1.6.

B2: IntS10 (protein)
chain: MPSQEENELYMVKEAQRLRKSDPCAAMAWIITAKTLYPNAFNLQYEAYLLERDAQNYEEAAKCFSAIATNFQNQHTELWQEINSLTNALRNENETTPEHEFYVKMYKHLTPEVQHNIFMHTINHSADNLERIYIYILMFNKFPKSAITQAPRLLEMLAEGMKTEPDLYQRILVEEVLPMIQNKPPELSPNLACRLYTSSLEFYLRQIMDESDTADAWKNIFKVLMICGQMMGWEPFLPFSKHVNQNVYWEKLVDILSGSPAGSSQVLFYATTLFIYSLHGYIRNCKLRIEDADVTHVLVEGFMEWSPEGDGSEVPSMEPPKFSLTTAISPELSKAFLHAAQCWQLLNTDQFQRDFSQLMLALPLAPWISRFLFDLAIYFGHRDEANKLMADMTTQSSLVQSLQILSLNLMQGSMTLQGFQCILKILSELPTTQGQLLENMSLKGHRHMVFLPLTRSALVQYCVGAIISRLSRKVFEPNVPDRLLGDILVLQQLNLLNDVLLTQQIFNLIKQRKSFNLRTLSTYIINIDLLEELSHIWNSQQEDNFELTSSPNSSGTPTATTVAGGSQSRRIGTRGADKGARDEFRAITRQQIARCNENVITLLANFINQEHLMLAQHIFGISQPVETIVIK
Regarding B2, the MAPPIT interaction score in assay [2] was -0.102; in [3], 1.15.

B3: rad50 (protein)
chain: MSSIESLSIQGIRSFGTYADDLQSIKFSSPVTLILGENGCGKTTVVECLKYALTGECPPGSDRGKSFVHDPKIFGLNEVLAQIKMQVRDRRGAQVSICRTMKVSKKRNKMSFETMDSTINFLTGAGQSKREKQDSLSGRSVDIDVAISDFMGVSKAIINNVLFCHQEDSSWPLDESKKLKEKFDAIFGITEYNKALDKIIKLRKEAMEELKIKEANIKHVAYLKQEMEVKTLNLQKAQRKCDAIKAQCSECEEEMKPIEARLVEIRNVEFEIGKYQAQKVEMDTKHKNCKDQISTLTLKIKKPFRGTLDELDQEISNFDQRMLEMRQKRTEVEGDLSQIKRSSVAEQEKLGTQDRKHCLAKQRHQSELACRAQLLKRVKEFCRELHIPIDCDLVEQPEKMGEVLRDIEAMIITKHCEITEIVEQNEKADRSRQVKIDELRIELTKSEQSVTAQEKQRESSKRESETLGVEIKKIETSMQDLKKLEKEINEVNELYESATKNIDQQAIKDAIARKKASIAENQIQFKKLDEQLTFLGSMAKLVAECSLKQKELDKKNQEVHRVRSRHSDHFGKLFKEPITCNYRRSMQVVYEKLRREIQELNEKANTQKLKEQSYEIKRKNLISDISRMEKELKDSEELIYQKCRSTPYDDLLERSKTTISKLQFDHGALKSSEALYKKYIQKMDEEPSCPLCHHNMTSDEACDLTSELTDEIQKLPDNITRAEKALKAEQIKYENLLQLKPTILKVKELKDSLPQKKEELKKVEELLGDSVSEYETLIALIGEPTHNMELANSMMGDMSLLDEALKDSARLTKDLDLQKGQLPASYDSSVSMDDLQAEKSKVSKELETERKELESAQNAVQQQMDALNRLREKKNSLKDRQIHLREGLQSLPQLKERLEKLNSFLTTVASEISELKAKIQPLKLNLRAAIEEKERLKKSESEKLAQLNSKYNSYKSTDHDIQRLNKEAEDYAKLDLRNEIKKLDEIIMASKDKLRKLEAEISLKTDELETIKTECSNQQTVERDLKDNRELKQLEDKEAKLRESCQVLDKQLGNLDFHSVSKEKVNLTKQRDKATVRKGELLGQLGEIHSQVNKLQREIDEPRFKESLKNFRKANYEIEVTRLCIEDLGQYRLALEWALIQFHSEKMEMINRLIREYWRKIYRGNDIDYIQVKTDEVSSDASADRRKTYNYRVVQSKNYSEIEMRGRCSAGQRVLASLIIRLALAETFSSNCGVLALDEPTTNLDRANINSLCEALNCIVEERQSQSNFMLIIITHDENFVSSLGKITSYHRVFRNEECKSVIRRVEAGPSKKALIDQ
B3: the MAPPIT interaction score in assay [4] is 0.0423.

B4: CG9393 (protein)
chain: MEMQLGAMLYVYKGEYGLPSIDFECLRALCLLRFTRCPMDVQTSSNPLRSGAGKLPYLQIGNQKFAGYRQIKRVLDLEGYPIDAHLSTKQKHLSTAYANWVFTNLHAYYHYFLFGEPHNFDTTTRGLYAKRTPFPFNFYYPSSYQREACDVVQVMAGFDVNDKLDKHEGDYLVVNAKKVVNLLSRKLGRKVWFFGDTYSEFDAIVYSYLAIIFKIALPNNPLQNHIKGCQNLVNFINRITKDIFRIEGYSSVKLTKTPSGTEASLTASERKFLDSELNTKIVAGVGAVLAMGAFAAWRGIYNQLTTRSSTDYDGIDYEDDEMEEGLD
For B4, the MAPPIT interaction score in assay [5] was 4.82 (active).

B5: Prosalpha7 (protein)
chain: MSTIGTGYDLSASQFSPDGRVFQIDYASKAVEKSGTVIGIRGKDAVVLAVEKIITSKLYEPDAGGRIFTIEKNIGMAVAGLVADGNFVADIARQEAANYRQQFEQAIPLKHLCHRVAGYVHAYTLYSAVRPFGLSIILASWDEVEGPQLYKIEPSGSSFGYFACASGKAKQLAKTEMEKLKMDMRTDELVESAGEIIYKVHDELKDKDFRFEMGLVGRVTGGLHLINPSELTEKARKAGDAANKDEDSDNETH
For the molecule B5, the MAPPIT interaction score in assay [6] is -0.137.

B6: nudE (protein)
chain: MESPPMFNSVEDECRYWKERSKQYHKEWTDVKQEYDEFVEQSREMEIEMDATLDQKQSIIKDLTAKLTMFERENESLKLKLESHGIDMSNMEKQLETVKKDRDTMKVYLRQLEQKNDDLERAHRILNESIENFEKMLDQAYEKNALLELEVDEKGLLQEKLQRLMDETRDLKQELNVKSRFTPVVNGTSVPTANDTNTVNSSMNSSASLPNGIVANGELVKHDNAVATRATSVSVNALNGSLVNRNEYNQQHSLKSDGDETEDVPREWSANAAATPLLPAIHTSGAGRTALLLAGCRVVWILQFSVIHKPQIRNPIT
Consider B6, for which the MAPPIT interaction score in [7] is 0.246.

B7: Tm2 (protein)
chain: MDAIKKKMQAMKLEKDNAIDKADTCENQAKDANSRADKLNEEVRDLEKKFVQVEIDLVTAKEQLEKANTELEEKEKLLTATESEVATQNRKVQQIEEDLEKSEERSTTAQQKLLEATQSADENNRMCKVLENRSQQDEERMDQLTNQLKEARMLAEDADTKSDEVSRKLAFVEDELEVAEDRVRSGESKIMELEEELKVVGNSLKSLEVSEEKANQRVEEFKREMKTLSIKLKEAEQRAEHAEKQVKRLQKEVDRLEDRLFNEKEKYKAICDDLDQTFAELTGY
On to B7, for which, in [8], the MAPPIT interaction score was 1.5.

B8: Jupiter (protein)
chain: MAAYAAFKHVELYNVGKAKKRVLRPPGGGSSDIFGSEMPQTPRNVKNRMASNIFAAEKDNGVKNNVRQGAHRFYFIGDAPRRGQKTVDSHSRLFGEPTRPITPGKNHMKSSIPFGQNTEAVAAQKLLTTNGHYNGKSGSVSSASSSVSSSTENLKMNSGSRSEGNPVTGEGYKVVANEYSQRQESSNGGTPVINKNRIPPGGYSSGLW
In the case of B8, the MAPPIT interaction score was 0.553 in [9] and -1.6 in assay [10].

B9: Ndg (protein)
chain: MPTFGSKLLACLLLSSVILVSGQFEHYLDSLRASELYEFEDGSLGSIHLLPKGDSETIVLQLEQPIHFYGEQYEQLYINTNGILTFNSEFPEYLNQPFPLEYASIAAFYSNVDTSFSDEGTSISLFESKEQSILDRASSLVRYAFSSQSEFEARQVIVATWRNVGYFDSKTDRLNTFQVALIANEQSTFVQFIYPDGGLNWLQGETAGLGLPDIRAQAGFVAEDGRFYTLNGSGSENARFLSESTNLGVPGVWLFEVAPIENEQNVRSPDNAESLTESPALALSCQAHAHQCHEKAECHDKAEGYCCVCGSGFYGNGKSCLANDQPIRVTGTLTGELNKQPVSEEAKLQSYVVTSEGRTYTTINPLTPELGAQLRLVLPLLTTVPWLFAKSVGGVANGYQLTGGVYTHVSRLQFDSGENLHVNQTFEGLNYWDQLSVKIEIYGEVPAVAADAVLILPDYVEEYTFERPGELKSVQVLNINITEEQRVLGLQVEQRILYRSCLRDDEADPSATKVLQKISKVALDYVERDQALRIGAMSKVGVTPESNACNDGTADCVENSVCVPYEDTYRCDCYHGFAAQLDERGVEVCLDIDECATGSHVCDENAVCDNTEGGFNCYCTEGFEGNGYRCLSNSTADNIEYPPAVEGQAEPTSEPSPNPSPYPDQGQDQEREREDDQYPQPNPYPYPEEQIPQHPDECYRCSKDADCYQGRCTCHEGFDGDGYTCTNICGHGEVWENGRCEPLLLERHDVDPLCDALGECRCPYGYELSEDSQRCTYVQEFDGERNADLIPCDVDENCHINATCNWYGQELRHICTCQPGFRGDGYNCDPISDDSCAIRPDICDVHADCVYEEHLGKSECQCQAGYTGNGFNCQLAAECQSAEHCGENAFCDDGVCRCQADFERDVSDRCVPAGRCGSVFCGSNAICKWDSAEGVQYCDCLDGYQGDALTGCTSKPLSCHVLNNCGIHATCEPTEDPANYECQCIAGFKGDGYVCIEEQNCLNNPTLCDMNAQCRSTNSGLVCVCNQGFFGNGSLCQERQHQDSDFLIVSQGVMIARVPLNGRNVRPISVAQMAIGLDKDCVEGRVYWGDISTKKIVSTKYDGTDLRPFITTDIESPEGIAIDVISRRLYWADSAKDTIEVASLDDPSLRAVIINKQLVNPRGIAVDPYREKLFWSDWDRESPKIEMSNLDGTGRELLLGKDDVTLPNSLVVLENSGEVCYADAGTKKVECIEPQNRQIRTISNELSYPFGITFTHDQFYWTDWTTKKVEIVDSLGARQTPIQPPFFGSHKMYGMTVVEQHCPQYQSPCQISNGGCTDSRLCLVNRQAPSGKSCKCTSASTGCTVLAPGY
B9: in [11], the MAPPIT interaction score is -0.238.

B10: H2.0 (protein)
chain: MLLHESAASMEQSMPENLSTHMYGECEVNPTLAKCPDPVNVDHELPTKESCASTTIVSTSPTSATSTTKVKLSFSVDRLLGSEPEESHRQSSSSPSTKSCCDGSILACCSFPHCFSQANAESRRFGHATLPPTFTPTSSHTYPFVGLDKLFPGPYMDYKSVLRPTPIRAAEHAAPTYPTLATNALLRFHQHQKQQHQQHHHHQHHPKHLHQQHKPPPHNSTTASALLAPLHSLTSLQLTQQQQRFLGKTPQQLLDIAPTSPAAAAAATSQNGAHGHGGGNGQGNASAGSNGKRKRSWSRAVFSNLQRKGLEIQFQQQKYITKPDRRKLAARLNLTDAQVKVWFQNRRMKWRHTRENLKSGQEKQPSAVPESGGVFKTSTPSGDGTPQEALDYSSDSCSSVDLSEQADEDDNIEINVVE
For B10, the MAPPIT interaction score is 2.81 in assay [12], 2.33 in [13], 0.405 in assay [14] and 2.43 in assay [15].
